# PubChem BioAssay (NCATS)
# “And” between values parts separate entries of the source, which are not always exact repeats. Equal entries are not always repeated. Records with an inconclusive call do not appear. A call without a number means that no potency is given here. The source made the active and inactive calls. Unless noted, calls come from the whole dose curve; as a rule, active = well fitted curve in the direction sought with a large enough effect; inconclusive = small, poorly fitted or top-dose-only effect, or another doubt; inactive = no such curve, though single readings can be large; an effect the other way counts as inactive or inconclusive.
# Key:
# [1] = target: Cytochrome P450 3A4 (Homo sapiens) (UniProt P08684); test: Cytochrome P450 family 3 subfamily A member 4 (CYP3A4) small molecule antagonists: luciferase qHTS assay (AID 1645841; active = well fitted curve in the direction sought with a large enough effect in the repeat runs; an effect the other way counts as inactive or inconclusive; note: nearly all actives have a fitted effect of over 45% in size; note: potency is the fitted concentration of half-maximal effect)
# Outline: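 P450-Glo CYP3A4 enzyme with proluciferin substrate was preincubated with DMSO-dissolved compounds for 10 min at room temperature. NADPH regeneration solution started a 1 h reaction. Detection reagent stopped it, and luminescence was read after 20 min.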
# [2] = Cytotoxicity counterscreen for inhibitors of SARS-CoV-2 cell entry (AID 1645845; calls by dose curve; note: nearly all actives have a fitted effect of over 50% in size)
# Outline: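 After a 15 min room-temperature ATPLite 1step step, luminescence reflected ATP remaining in HEK293-ACE2 cells exposed to compound for 1 h plus 48 h at 37 C, with percent activity set by cell and no-cell controls.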
# [3] = Primary qHTS to identify inhibitors of SARS-CoV-2 cell entry (AID 1645846; calls by dose curve; note: nearly all actives have a fitted effect of over 45% in size; note: potency is the fitted concentration of half-maximal effect); conditions: activity change, negative = inhibition: at 57.1 µM (top of the series) unless noted
# Outline: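 Inhibition of spike-mediated entry was scored in human ACE2-transfected Expi293F cells. Particles were MLV-pseudotyped with Wuhan-Hu-1 S carrying a 19-aa C-terminal deletion; signal was luciferase after two days, scaled between spike PP and fusion-protein-free PP.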
# [4] = Primary qHTS for inhibitors of nuclear receptor binding SET domain protein 2 (NSD2) in an isogenic RCH-ACV NSD2 p.E1099K mutant (9B) (AID 1645876); note: nearly all actives have a fitted effect of over 70% in size; note: potency is the fitted concentration of half-maximal effect
# [5] = Primary qHTS for inhibitors of nuclear receptor binding SET domain protein 2 (NSD2) in an RCH-ACV wild type WT cells (2C) (AID 1645877); note: nearly all actives have a fitted effect of over 70% in size; note: potency is the fitted concentration of half-maximal effect
# [6] = target: Cytochrome P450 2C9 (Homo sapiens) (UniProt P11712); test: Cytochrome P450 family 2 subfamily C member 9 (CYP2C9) small molecule antagonists: luciferase biochemical (cell-free) qHTS assay (AID 1645842; active = well fitted curve in the direction sought with a large enough effect in the repeat runs; an effect the other way counts as inactive or inconclusive; note: nearly all actives have a fitted effect of over 55% in size; note: potency is the fitted concentration of half-maximal effect)
# Outline: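 P450-Glo CYP2C9 system: proluciferin substrate with enzyme in mix containing 0.4% BSA, 10 min at room temperature, then NADPH regeneration solution added and incubated 1 h at 37C. Detection reagent stopped reaction; luminescence read after 20 min as RLU.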
# [7] = VSVG counterscreen qHTS to identify inhibitors of SARS-CoV-2 cell entry (AID 1645847; calls by dose curve; note: nearly all actives have a fitted effect of over 65% in size)
# Outline: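 Luminescence from a luciferase reporter, normalised to bald particle and VSV-G pseudotyped particle wells, is the read-out. Cells are HEK293 expressing human ACE2, exposed to compound 1 h before a 48 h particle infection at 37 °C.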
# Papain (Carica papaya) = Papain (Carica papaya) (UniProt P00784); test: Primary qHTS assay for inhibitors of the protease papain (AID 1645873);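 note: papain turnover of Z-FR-AMC read as the AMC fluorescence gain over 10 min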
# [8] = target: N-terminal Xaa-Pro-Lys N-methyltransferase 1 (Homo sapiens) (UniProt Q9BV86); test: Confirmatory qHTS for Inhibitors of N-terminal methyltransferase 1 (NTMT1): MTaseGlo Assay (AID 1645874); conditions: NTMT1 enzyme, MTase-Glo SAH luminescence; note: potency is the fitted concentration of half-maximal effect; nearly all actives have a fitted effect of over 65% in size
# Outline: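 Inhibition was derived from luminescence after SAH-to-ATP conversion, scaled between no-enzyme and DMSO wells, then fitted by 4-parameter Hill. Conditions: 125 nM NTMT1, 100 uM SAM, 1 uM SPKRIA, 30 min RT.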
# Chain of Cytochrome P450 2C9 (Homo sapiens) (P11712 whole entry, looked up): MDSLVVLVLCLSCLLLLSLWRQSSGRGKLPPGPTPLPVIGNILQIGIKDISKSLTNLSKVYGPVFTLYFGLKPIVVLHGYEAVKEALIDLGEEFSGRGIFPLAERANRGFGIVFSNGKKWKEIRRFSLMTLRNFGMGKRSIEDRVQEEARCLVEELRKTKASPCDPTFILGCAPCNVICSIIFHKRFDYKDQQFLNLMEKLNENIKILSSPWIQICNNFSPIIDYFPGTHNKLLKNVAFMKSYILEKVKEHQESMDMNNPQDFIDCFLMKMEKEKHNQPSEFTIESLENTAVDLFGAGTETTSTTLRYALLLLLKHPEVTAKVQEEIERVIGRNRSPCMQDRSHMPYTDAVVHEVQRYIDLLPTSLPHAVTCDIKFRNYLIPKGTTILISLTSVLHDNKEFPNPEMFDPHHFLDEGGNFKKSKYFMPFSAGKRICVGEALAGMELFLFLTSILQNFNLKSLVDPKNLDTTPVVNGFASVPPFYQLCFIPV
# Chain of Cytochrome P450 3A4 (Homo sapiens) (P08684 whole entry, looked up): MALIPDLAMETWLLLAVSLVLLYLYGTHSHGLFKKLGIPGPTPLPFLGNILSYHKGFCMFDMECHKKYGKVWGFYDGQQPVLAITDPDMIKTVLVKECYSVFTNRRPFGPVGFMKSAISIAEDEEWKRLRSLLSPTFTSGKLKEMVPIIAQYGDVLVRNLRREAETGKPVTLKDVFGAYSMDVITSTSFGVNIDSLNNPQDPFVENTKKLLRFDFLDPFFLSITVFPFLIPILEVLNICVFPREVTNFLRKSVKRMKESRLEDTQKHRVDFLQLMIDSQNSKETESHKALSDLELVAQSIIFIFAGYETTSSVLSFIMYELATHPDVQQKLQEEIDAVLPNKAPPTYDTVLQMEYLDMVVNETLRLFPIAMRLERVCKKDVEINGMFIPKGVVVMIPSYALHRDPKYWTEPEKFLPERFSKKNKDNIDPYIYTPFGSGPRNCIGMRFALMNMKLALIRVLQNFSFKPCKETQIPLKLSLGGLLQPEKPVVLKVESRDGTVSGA
# Chain of N-terminal Xaa-Pro-Lys N-methyltransferase 1 (Homo sapiens) (Q9BV86 whole entry, looked up): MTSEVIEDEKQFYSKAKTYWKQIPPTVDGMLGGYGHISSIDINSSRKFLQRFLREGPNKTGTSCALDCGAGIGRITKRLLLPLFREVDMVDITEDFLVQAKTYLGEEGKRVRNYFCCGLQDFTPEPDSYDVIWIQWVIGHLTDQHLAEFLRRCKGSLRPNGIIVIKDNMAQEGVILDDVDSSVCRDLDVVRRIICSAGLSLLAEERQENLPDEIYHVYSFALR
# Chain of Papain (Carica papaya) (P00784 whole entry, looked up): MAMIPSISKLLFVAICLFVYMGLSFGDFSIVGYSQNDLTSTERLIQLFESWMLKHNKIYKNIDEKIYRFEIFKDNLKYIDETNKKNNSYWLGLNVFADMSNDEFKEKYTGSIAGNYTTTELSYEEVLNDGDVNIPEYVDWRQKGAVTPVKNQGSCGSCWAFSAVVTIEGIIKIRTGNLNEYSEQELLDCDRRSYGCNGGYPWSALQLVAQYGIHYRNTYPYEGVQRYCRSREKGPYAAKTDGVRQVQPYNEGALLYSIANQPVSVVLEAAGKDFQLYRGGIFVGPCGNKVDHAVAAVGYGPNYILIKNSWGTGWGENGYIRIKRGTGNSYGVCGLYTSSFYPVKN
smiles,measurement,setting,value
O=C(O)CNC(=O)c1c(O)c2ccccc2n(Cc2ccccc2)c1=O,Potency,[1],inactive
same,Potency,[2],inactive
same,"activity change, negative = inhibition",[3],2.25%
same,Potency,[4],inactive
same,Potency,[5],inactive
CCC(=O)O[C@@H]1C=C2CCC3C(CCC4(C)C3CC[C@@H]4OC(=O)CC)C2CC1 (stereo not given in full),Potency,[6],19.5 µM (active)
same,Potency,[2],inactive
same,"activity change, negative = inhibition",[3],4.26%
same,Potency,[4],inactive
CC(C)NCC(O)c1ccc([N+](=O)[O-])cc1 (stereo not given),Potency,[1],inactive
same,Potency,[6],inactive
same,Potency,[4],inactive
same,Potency,[5],inactive
CSCC[C@@H](NC(=O)[C@@H](Cc1ccccc1)NC(=O)CNC(=O)CNC(=O)[C@@H](N)Cc1ccc(O)cc1)C(=O)O,Potency,[6],inactive
same,Potency,[2],inactive
same,"activity change, negative = inhibition",[3],-0.623%
same,Potency,[4],inactive
same,Potency,[5],inactive
C1CCC(NC2CCCCC2)CC1,Potency,[6],inactive
same,Potency,[2],inactive
same,Potency,[3],inactive
CCc1c(C(=O)C(N)=O)c2c(OCC(=O)O)cccc2n1Cc1ccccc1,Potency,[6],inactive
same,Potency,[2],inactive
same,"activity change, negative = inhibition",[3],-66.7%
same,Potency,[7],inactive
same,Potency,[4],inactive
same,Potency,[5],inactive
CCN1CCN(C(=O)Cc2ccc(Nc3ncc(F)c(Nc4ccc(C(=O)Nc5ccccc5Cl)cc4)n3)cc2)CC1,Potency,[6],1.9 µM (active)
same,Potency,[3],8.91 µM (active)
same,Potency,[4],2.31 µM (active) and 2.63 µM (active)
same,Potency,[5],2.31 µM (active) and 2.35 µM (active)
Nc1ccc([N+](=O)[O-])cc1,Potency,[6],inactive
CCCCc1ccc(C(=O)O)nc1,Potency,[1],inactive
same,Potency,[6],inactive
same,Potency,Papain (Carica papaya),inactive
COC(=O)c1cncn1C(C)c1ccccc1 (stereo not given),Potency,[6],11 µM (active)
same,Potency,[2],inactive
same,Potency,[3],inactive
same,Potency,[4],inactive
same,Potency,[5],inactive
O=S(=O)(O)C(F)(F)C(F)(F)C(F)(F)C(F)(F)C(F)(F)C(F)(F)C(F)(F)C(F)(F)F,Potency,[6],0.564 µM (active)
CCCCCCCCCCCCCCCC[N+](C)(C)C,Potency,[6],inactive
same,Potency,[3],25.1 µM (active)
same,Potency,[4],0.422 µM (active)
same,Potency,[5],0.596 µM (active)
O=[N+]([O-])/N=C1\NCCN1Cc1ccc(Cl)nc1,Potency,[6],inactive
same,Potency,[2],inactive
same,"activity change, negative = inhibition",[3],-0.0091%
same,Potency,[4],inactive
same,Potency,[5],inactive
Cc1ccccc1-n1c(Cn2ncc3c(N)ncnc32)nc2cccc(C)c2c1=O,Potency,[6],13.5 µM (active)
same,"activity change, negative = inhibition",[3],-50.6%
CC1(C)CC/C(=C/c2ccc(Cl)cc2)C1(O)Cn1cncn1 (stereo not given),Potency,[6],0.611 µM (active)
C=CC(=O)NCNC(=O)C=C,Potency,[6],inactive
Cc1c(C(=O)Nc2cccc(C(F)(F)F)c2)cc(-c2ccccc2)n1CCCN1CCOCC1,Potency,[6],4.77 µM (active)
same,Potency,[2],inactive
same,Potency,[4],20.9 µM (active)
same,Potency,[5],23.5 µM (active)
CCCCCCCCCC(CC)c1ccc(S(=O)(=O)O)cc1 (stereo not given),Potency,[6],7.74 µM (active)
O=C(O)c1ccccc1O,Potency,[1],inactive
same,Potency,[6],inactive
CC(=O)[O][Hg][c]1ccccc1,Potency,[1],7.76 µM (active)
same,Potency,[6],2.45 µM (active)
same,Potency,[3],1.58 µM (active)
same,Potency,[8],1.07 µM (active)
same,Potency,[4],0.596 µM (active)
same,Potency,[5],0.531 µM (active)
COc1ccc(C(c2ccc(OC)cc2)C(Cl)(Cl)Cl)cc1,Potency,[6],1.49 µM (active)
CCCN(CCC)c1c([N+](=O)[O-])cc(S(N)(=O)=O)cc1[N+](=O)[O-],Potency,[1],8.44 µM (active)
same,Potency,[6],3.77 µM (active)
same,Potency,[4],9.69 µM (active)
same,Potency,[5],12.2 µM (active)
CCO/N=C(\CC)C1=C(O)CC(c2c(C)cc(C)cc2C)CC1=O (stereo not given),Potency,[6],4.48 µM (active)
COc1ccc(N(C(=O)Oc2c(C)cccc2C)c2ccnc(Nc3ccc(N4CCN(C)CC4)cc3)n2)c(OC)c1,Potency,[6],21.3 µM (active)
same,Potency,[2],inactive
same,Potency,[3],inactive
same,Potency,[4],4.68 µM (active)
same,Potency,[5],5.25 µM (active)
COc1nn(CSP(=S)(OC)OC)c(=O)s1,Potency,[6],5.17 µM (active)
same,Potency,[4],9.69 µM (active)
same,Potency,[5],13.7 µM (active)
Nc1c(Cl)c(Cl)c(Cl)c(Cl)c1Cl,Potency,[6],inactive
same,Potency,[4],inactive
same,Potency,[5],inactive
CC1=C(O)C(=O)C=C2C1=CC=C1[C@@]2(C)CC[C@@]2(C)[C@@H]3C[C@](C)(C(=O)O)CC[C@]3(C)CC[C@]12C,Potency,[6],12 µM (active)
same,Potency,[3],14.1 µM (active)
same,Potency,[4],1.48 µM (active)
same,Potency,[5],1.66 µM (active)
CO/C=C(/C(=O)OC)c1ccccc1Oc1cc(Oc2ccccc2C#N)ncn1,Potency,[6],3.66 µM (active)
same,Potency,[4],24.3 µM (active)
same,Potency,[5],24.3 µM (active)
Nc1ccc(N=Nc2ccccc2)cc1,Potency,[6],9.2 µM (active)
same,Potency,[4],6.11 µM (active)
same,Potency,[5],6.86 µM (active)
CC(O)CN1CCN(CC(=O)[O-])CCN(CC(=O)[O-])CCN(CC(=O)[O-])CC1.[Gd+3] (stereo not given),Potency,[6],inactive
same,Potency,[4],inactive
same,Potency,[5],inactive
CC1=C(C(=O)O)N2C(=O)[C@@H](N)[C@H]2SC1,Potency,[6],inactive
same,Potency,[4],inactive
same,Potency,[5],inactive
Nc1ccc(Sc2ccc(N)cc2)cc1,Potency,[6],0.92 µM (active)
same,Potency,[5],34.4 µM (active)
Fc1cc(Br)ccc1CBr,Potency,[6],inactive
same,Potency,[4],inactive
same,Potency,[5],inactive
